The results in this text go back to PubChem BioAssay (NCATS).

Structures are written as SMILES. The source made the active and inactive calls. The call rests on the fitted dose curve.

This assay in a line: qHTS drug screen for cell cycle checkpoint inhibitors in PARPi-resistant BRCA-mutant ovarian cancer cell lines. (AID 1963452). Particulars: PEO1/OlaR viability, CellTiter-Glo luminescence, 96 h, stronger effect = lower value. From the text: Women's Malignancies Branch, Center for Cancer Research (CCR),
National Cancer Institute (NCI), National Institutes of Health (NIH), Bethesda, MD
Poly (ADP-ribose) polymerase inhibitors (PARPis) have changed the treatment paradigm in breast cancer gene (BRCA) - mutant high-grade serous ovarian carcinoma (HGSC). However, most patients eventually develop resistance to PARPis, highlighting an unmet need for improved therapeutic strategies. Using high-throughput drug screens, we identified ataxia telangiectasia and rad3-related protein/checkpoint kinase 1 (CHK1) pathway inhibitors as cytotoxic and further validated the activity of the CHK1 inhibitor (CHK1i) prexasertib in PARPi-sensitive and -resistant BRCA-mutant HGSC cells and xenograft mouse models. CHK1i monotherapy induced DNA damage, apoptosis, and tumor size reduction. We then conducted a phase 2 study (NCT02203513) of prexasertib in patients with BRCA-mutant HGSC. The treatment was well tolerated but yielded an objective response rate of 6% (1 of 17; one partial response) in patients with previous PARPi treatment. […] BRCA reversion mutation in previously PARPi-treated BRCA-mutant patients was not associated with resistance to CHK1i.
Among others, 1082 oncology drugs, both approved and investigational, were prioritized based on their status in clinical trial development. […] Drugs with average Z-AUC values less than -1.0 in all three cell lines were classified as "hits" resulting in 151 oncology drug hits. The screen also confirmed cross-resistance between olaparib and other PARPis (rucaparib, niraparib, and talazoparib) in PARPi-resistant PEO1/OlaR and PEO4.
[1] G. L. Lin, K. M. Wilson, M. Ceribelli, B. Z. Stanton, P. J. Woo, S. Kreimer, E. Y. Qin, X. Zhang, J. Lennon, S. Nagaraja, P. J. Morris, M. Quezada, S. M. Gillespie, D. Y. Duveau, A. M. Michalowski, P. Shinn, R. Guha, M. Ferrer, C. Klumpp-Thomas, S. Michael, C. McKnight, P. Minhas, Z. Itkin, E. H. Raabe, L. Chen, R. Ghanem, A. C. Geraghty, L. Ni, K. I. Andreasson, N. A. Vitanza, K. E.Warren, C. J. Thomas, M. Monje, Therapeutic strategies for diffuse midline glioma from high-throughput combination drug screening. Sci. Transl. Med. 11, (2019).
[2] T. M. Yamamoto, A. McMellen, Z. L. Watson, J. Aguilera, R. Ferguson, E. Nurmemmedov, T. Thakar, G. L. Moldovan, H. Kim, D. M. Cittelly, A. M. Joglar, E. P. Brennecke, H. Wilson, K. Behbakht, M. J. Sikora, B. G. Bitler, Activation of Wnt signaling promotes olaparib resistant ovarian cancer. Mol. Carcinog. 58, 1770 - 1782 (2019).
PROTOCOL TABLE (as described by Inglese J, Shamu CE and Guy RK. 2007)
SEQUENCE No. (e.g., 1, 2, 3, etc.); […] (e.g., Cells, Incubation, Reagent, etc.); VALUE; DESCRIPTION.
1; Compounds; 20nL; 1536-well white tissue culture-treated plates.
2; Cells; 5 uL; PEO1, PEO4, and PEO1/OlaR cells at 600 cells per well.
3; Incubation; 96 hr; 37C, 95% humidity, 5% CO2.
4; Reagent; 3 uL; CellTiter-Glo (Promega).
5; Incubation; 15 min; room temperature.
6; Detection; Luminescence, PHERAstar (BMG Labtech) plate reader.
NOTES (numbers refer to Sequence numbers above)
1. MIPE 5.0 compounds were acoustically dispensed by Echo Acoustic Liquid Handler (Beckman Coulter Life Sciences). Each compound was plated at an 11-point concentration range with 1:3 dilution. Bortezomib, a proteasome inhibitor (final concentration, 20 uM), was used as a positive.
2. PEO1, PEO4, and PEO1/OlaR were trypsinized and dispensed in 5 uLof growth medium using a Multidrop Combi dispenser at a density of 600 cells per well to allow compounds to be present during the exponential growth phase.
3. Plates were incubated for 96 hours at standard incubator conditions and covered by a stainless steel gasketed lid to prevent evaporation.
4. Three microliters of CellTiter-Glo (Promega) were added to each well.
5. Plates were incubated at room temperature for 15 min with a stainless-steel lid in place.
6. Luminescence readings were taken using PHERAstar (BMG Labtech). […]

[1] abbreviates: measured here: PEO1 parental Z-AUC.

For `CC[N+](CC)(CC)CCOc1cccc(OCC[N+](CC)(CC)CC)c1OCC[N+](CC)(CC)CC`, the Z-AUC is 0.722 (inactive). Under setting [1], the Z-AUC came to 0.846. Where the note is “measured here: PEO4 Z-AUC”, the Z-AUC worked out at 0.666.
As for `CN(C)CCCN1c2ccccc2CCc2ccc(Cl)cc21`, the Z-AUC is -0.0245 (inactive). In addition, the Z-AUC under setting [1] was -0.498. Moreover, the Z-AUC (measured here: PEO4 Z-AUC) was -0.622.
Regarding `CC12CC3CC(C)(C1)CC(N)(C3)C2`, the Z-AUC is 1.05 (inactive). Besides, the Z-AUC under setting [1] turned out to be 0.978. Moreover, the Z-AUC (measured here: PEO4 Z-AUC) worked out at 0.935.
For `Clc1ccc2nsnc2c1NC1=NCCN1` the same measures were 1.68 (inactive), 1.11 and 1.24.
For `CCCNCC(O)COc1ccccc1C(=O)CCc1ccccc1` (configuration not stated) the same measures were 0.52 (inactive), 0.498 and 0.0881.
On the same counts, the results for `CN1CCC(=C2c3ccccc3C=Cc3ccccc32)CC1` are 0.372 (inactive), 0.535 and 0.739.
For the compound `CS(=O)(=O)Nc1ccc([N+](=O)[O-])cc1Oc1ccccc1`, the Z-AUC is 1.34 (inactive). Also, the Z-AUC under setting [1] amounted to 1.22. Moreover, the Z-AUC (measured here: PEO4 Z-AUC) worked out at 1.35.
For `CC(C)NCC(O)COc1ccc(CCOCC2CC2)cc1` (configuration not stated) the same measures were 1.3 (inactive), 0.99 and 1.01.
For `CCN1CCCC1CNC(=O)c1cc(S(=O)(=O)CC)c(N)cc1OC` (configuration not stated), the Z-AUC is 1.05 (inactive). Under setting [1], the Z-AUC came to 0.594. Under “measured here: PEO4 Z-AUC”, the Z-AUC was 0.466.
For `CN(Cc1cnc2nc(N)nc(N)c2n1)c1ccc(C(=O)N[C@@H](CCC(=O)O)C(=O)O)cc1` the same measures were 0.203 (inactive), 0.268 and 0.255.
On the same counts, the results for `Cn1c(=O)c2[nH]cnc2n(C)c1=O` are 0.347 (inactive), 0.72 and 0.784.
On to `CN(C)CCOC(c1ccccc1)c1ccccc1`, for which the Z-AUC was -0.454 (inactive). Moreover, under setting [1], the Z-AUC turned out to be 0.718. In addition, the Z-AUC (measured here: PEO4 Z-AUC) is -0.44.
`COc1ccc2[nH]cc(CCNC(C)=O)c2c1`: the Z-AUC is 1.13 (inactive). For the same compound, under setting [1], the Z-AUC turned out to be 1.56. Further, the Z-AUC (measured here: PEO4 Z-AUC) was found to be 1.13.
Take `NCCc1cnc[nH]1`: the Z-AUC was 0.48 (inactive). The Z-AUC under setting [1] was found to be 0.383. Further, the Z-AUC (measured here: PEO4 Z-AUC) is 0.867.
